# Assay results as given in PubChem BioAssay (NCI).
# This is part of a sample that, as a whole, favours compounds with a hit. Of some 79,000 tested, about 15% had one in any assay. The source made the active and inactive calls. Cut-off read from the data, not from the text of the source: active = growth inhibition above about 70%; inactive = the rest.
# Assay: NCI Yeast Anticancer Drug Screen. Data for the rad50 strain (AID 155);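 note: 0% = growth of vehicle-only cultures of the same strain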
# Conditions: S. cerevisiae rad50 strain growth inhibition; at 5.0 µM (retest, dose inferred, filed as 0.5); stronger effect = higher value
# Method in brief: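 Compounds were tested on a yeast strain with an engineered DNA damage repair alteration; the reported value is growth inhibition normalised to vehicle treatment.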
row,Structure (SMILES),growth inhibition
1,CC1SC(=S)N(c2ccc(Cl)cc2)C1=O (stereo unspecified),4% (inactive)
2,CCCCCCCCCC(=O)NN=C(C)C,-129% (inactive)
3,O=C(/C=C/c1ccccc1)C1(c2ccccc2)CC1,-125% (inactive)
4,Nc1n[n+](-c2ccccc2)no1,34% (inactive)
5,N#CC(C#N)=C(c1ccccc1)c1ccccc1,-8% (inactive)
6,CS(=O)(=O)OCCCN(CCCOS(C)(=O)=O)c1ccc(C=Nc2ccc(-c3csc(COc4ccc(Br)cc4Br)n3)cc2)cc1,18% (inactive)
7,CSc1ncnc2ncn(C3OC(CO)C(O)C3O)c12 (stereo unspecified),-16% (inactive)
8,CNC(=O)c1ccc(OC)cc1C1(O)c2ccccc2CCc2ccccc21,40% (inactive)
9,O=[N+]([O-])c1ccc(Oc2c(Cl)cccc2Cl)cc1,-7% (inactive)
10,CN(C)C(=O)c1ccc(SC(=S)NCc2ccccc2)cc1,11% (inactive)
11,CC(C)c1ccc(C(=O)OC2CCCCC2)cc1,7% (inactive)
12,O=C(Nc1ccc(C(=O)c2ccccc2)cc1)Nc1ccc(Cl)c(Cl)c1,23% (inactive)
13,O=C1c2ccccc2C(=O)c2sc(Nc3ccc(Cl)cc3)nc21,79% (active)
14,O=C1NC(=O)N(c2ccc([N+](=O)[O-])cc2)C1=O,9% (inactive)
15,CCN(CC)CCNc1nc(N)c2nc(-c3ccccc3)c(-c3ccccc3)nc2n1,-4% (inactive)
16,CCCCCCCCOc1ccc(/C=C/C(C)=N/NC(N)=NC)cc1OC,98% (active)
17,CC1=NN(C(=O)c2ccc(Cl)cc2)C(=O)C1N=Nc1ccc(S(=O)(=O)Nc2ncccn2)cc1 (stereo unspecified),61% (inactive)
18,CCOC(=O)C(Br)C(Br)c1cccc([N+](=O)[O-])c1 (stereo unspecified),97% (active)
19,Cc1ccccc1N1CCN(c2c3c(nc4ccccc24)CCCCC3)CC1,-4% (inactive)
20,O=S(=O)(O)SCCNCCCCCC1CCCCC1,20% (inactive)
21,CC([N+](=O)[O-])C1(O)C(=O)c2cccc3cccc1c23 (stereo unspecified),-7% (inactive)
22,CCS(CC)(CC)CC1CCCC2=CCC(P(=O)(c3ccccc3)c3ccccc3)CC21 (stereo unspecified),5% (inactive)
23,O=C(O)C(CS)Nc1c2ccccc2nc2ccccc12 (stereo unspecified),17% (inactive)
24,CCCCCCCCCCCC1C(C#N)C(=O)NC(=O)C1C#N (stereo unspecified),92% (active)
25,O=C(O)CCSSCCCCCS(=O)O,-5% (inactive)
26,CC(C)CNc1cc(Cl)nc(N)n1,-1% (inactive)

# Same assay, conditions: S. cerevisiae rad50 strain growth inhibition; at 50.0 µM (retest, dose inferred, filed as 5.0); stronger effect = higher value
row,Structure (SMILES),growth inhibition
1,C=C(CCC(C)C1CCC2(C)C3=C(CC(O)C12C)C1(C)CCC(O)C(C)(C)C1CC3)C(C)C(=O)O (stereo unspecified),88% (active)
2,CC(=O)O[C@H]1CC[C@]2(C)C3=CC[C@]4(C)[C@@H](C(C)=O)CC[C@H]4[C@@]34C=C[C@]2(C1)C1C(=O)OC(=O)C14 (stereo partly specified),2% (inactive)
3,CCC1(c2ccc(N3C(=O)c4ccccc4C3=O)cc2)CCC(=O)NC1=O (stereo unspecified),-3% (inactive)
4,O=C(NNS(=O)(=O)c1ccccc1)Nc1ccccc1,-15% (inactive)
5,CCN(CC)CCNc1c(C)ccc2cccnc12,7% (inactive)
6,CCOC(=O)CCC(NC(=O)c1ccc(NC(OC)c2nc3cc(C(F)(F)F)ccc3nc2-c2ccccc2)cc1)C(=O)OCC (stereo unspecified),88% (active)
7,CCCC(O)C[N+](=O)[O-] (stereo unspecified),71% (active)
8,O=C(Nc1cccc(Br)c1)Oc1cccc2cccnc12,97% (active)
9,C=C1CC(C)(COc2ccc3c(C)c(C)c(=O)oc3c2C)OC1=O (stereo unspecified),82% (active)
10,Cc1cc(Br)c(N2C3=C(CC4=C2CCCC4=O)C(=O)CCC3)c(Br)c1,90% (active)
11,CCN(CC)CC(O)CNc1ccc(C)c2sc3ccccc3c(=O)c12 (stereo unspecified),99% (active)
12,COC1/C=C/OC2(C)Oc3c(C)c(O)c4c(c3C2=O)C(=O)C=C(NC(=O)/C(C)=C\C=C\C(C)C(OC=O)C(C)C(O)C(C)C(OC(C)=O)C1C)C4=O (stereo unspecified),-4% (inactive)
13,OC(c1cc2ccccc2o1)c1cc2ccccc2s1 (stereo unspecified),95% (active)
14,Nc1nnc(-c2cc([N+](=O)[O-])cc([N+](=O)[O-])c2)o1,-2% (inactive)
15,CC1SC(=S)N(c2ccc(Cl)cc2)C1=O (stereo unspecified),68% (inactive)
16,CCCCCCCCCC(=O)NN=C(C)C,54% (inactive)
17,O=C(/C=C/c1ccccc1)C1(c2ccccc2)CC1,-56% (inactive)
18,Nc1n[n+](-c2ccccc2)no1,81% (active)
19,N#CC(C#N)=C(c1ccccc1)c1ccccc1,99% (active)
20,CS(=O)(=O)OCCCN(CCCOS(C)(=O)=O)c1ccc(C=Nc2ccc(-c3csc(COc4ccc(Br)cc4Br)n3)cc2)cc1,83% (active)

row,Structure (SMILES),growth inhibition
1,CSc1ncnc2ncn(C3OC(CO)C(O)C3O)c12 (stereo unspecified),-1% (inactive)
2,CNC(=O)c1ccc(OC)cc1C1(O)c2ccccc2CCc2ccccc21,64% (inactive)
3,O=[N+]([O-])c1ccc(Oc2c(Cl)cccc2Cl)cc1,9% (inactive)
4,CN(C)C(=O)c1ccc(SC(=S)NCc2ccccc2)cc1,99% (active)
5,CC(C)c1ccc(C(=O)OC2CCCCC2)cc1,97% (active)
6,O=C(Nc1ccc(C(=O)c2ccccc2)cc1)Nc1ccc(Cl)c(Cl)c1,96% (active)
7,O=C1c2ccccc2C(=O)c2sc(Nc3ccc(Cl)cc3)nc21,97% (active)
8,O=C1NC(=O)N(c2ccc([N+](=O)[O-])cc2)C1=O,3% (inactive)
9,CCN(CC)CCNc1nc(N)c2nc(-c3ccccc3)c(-c3ccccc3)nc2n1,51% (inactive)
10,CCCCCCCCOc1ccc(/C=C/C(C)=N/NC(N)=NC)cc1OC,98% (active)
11,CC1=NN(C(=O)c2ccc(Cl)cc2)C(=O)C1N=Nc1ccc(S(=O)(=O)Nc2ncccn2)cc1 (stereo unspecified),93% (active)
12,CCOC(=O)C(Br)C(Br)c1cccc([N+](=O)[O-])c1 (stereo unspecified),99% (active)
13,Cc1ccccc1N1CCN(c2c3c(nc4ccccc24)CCCCC3)CC1,94% (active)
14,O=S(=O)(O)SCCNCCCCCC1CCCCC1,87% (active)
15,CC([N+](=O)[O-])C1(O)C(=O)c2cccc3cccc1c23 (stereo unspecified),55% (inactive)
16,CCS(CC)(CC)CC1CCCC2=CCC(P(=O)(c3ccccc3)c3ccccc3)CC21 (stereo unspecified),5% (inactive)
17,O=C(O)C(CS)Nc1c2ccccc2nc2ccccc12 (stereo unspecified),88% (active)
18,CCCCCCCCCCCC1C(C#N)C(=O)NC(=O)C1C#N (stereo unspecified),92% (active)
19,O=C(O)CCSSCCCCCS(=O)O,-4% (inactive)
20,CC(C)CNc1cc(Cl)nc(N)n1,0% (inactive)
